Laboratory results: PubChem BioAssay AID2524 (Sanford-Burnham Center for Chemical Genomics, 2010)
Screen size: about 330,000 compounds; about 540 (0.16%) were called active.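 How the source made its calls: active means activation factor of the enzyme at least 2-fold when tested at 20 µM; inactive means the rest.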 What follows is part of a selection rich in actives, with near analogues and random picks from the rest.

These molecules were tested against Intestinal-type alkaline phosphatase (Homo sapiens) (UniProt P09923) (assay: human IAP activators, primary screen, biochemical, luminescence, uHTS (AID 2524)). Details: purified human IAP, CDP-Star luminescence, 30 min; at 10 µM; active compounds read high; 1 = vehicle-only enzyme, 0 = enzyme-free background.
Intestinal-type alkaline phosphatase (Homo sapiens), sequence (P09923 whole entry, looked up): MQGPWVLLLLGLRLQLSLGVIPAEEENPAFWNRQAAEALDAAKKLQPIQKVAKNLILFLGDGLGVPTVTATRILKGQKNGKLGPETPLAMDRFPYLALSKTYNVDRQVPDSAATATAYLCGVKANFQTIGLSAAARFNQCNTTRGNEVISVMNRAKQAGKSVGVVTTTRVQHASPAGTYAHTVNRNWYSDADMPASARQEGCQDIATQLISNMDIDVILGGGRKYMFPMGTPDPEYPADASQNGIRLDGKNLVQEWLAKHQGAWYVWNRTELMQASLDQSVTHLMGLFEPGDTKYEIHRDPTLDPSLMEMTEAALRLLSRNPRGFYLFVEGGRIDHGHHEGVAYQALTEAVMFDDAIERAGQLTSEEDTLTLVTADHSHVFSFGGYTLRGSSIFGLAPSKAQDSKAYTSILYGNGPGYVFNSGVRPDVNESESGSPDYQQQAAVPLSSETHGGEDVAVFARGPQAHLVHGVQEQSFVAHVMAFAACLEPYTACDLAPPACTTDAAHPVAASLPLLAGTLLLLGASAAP
For CN=C(Nc1cccc(S(=O)(=O)N2CCOCC2)c1)c1ccccc1, the activation factor was 0.956 (inactive).
In the case of Cc1cc(C(=O)NC2CC(C)(C)Cc3c2cnn3-c2ccccc2)n[nH]1 (centres undefined), the activation factor is reported as 2.15 (active).
CN(C)NC(=O)c1csnc1-c1c(Cl)cccc1Cl was tested, and the activation factor was 1.14 (inactive).
Cc1ccc(NC(=O)CCN2C(=O)c3ccccc3C2=O)cc1C was tested, and the activation factor was 0.917 (inactive).
OC(c1nc2ccc(F)cc2[nH]1)C(O)c1nc2ccc(F)cc2[nH]1 (centres undefined) was tested, and the activation factor was 3.62 (active).
For CC(=O)NC1C(Oc2ccc(C=O)cc2)OC(COC(C)=O)C(OC(C)=O)C1OC(C)=O (centres undefined), the activation factor was 1.03 (inactive).
Cc1ccc(OCC(=O)NCCCNC(=O)c2cccnc2)cc1C was tested, and the activation factor was 1.06 (inactive).
For c1ccc2[nH]c(-c3nc4ccccc4[nH]3)nc2c1, the activation factor was 2.1 (active).
CCC(C(=O)Nc1ccc(C(C)C)cc1)c1ccccc1 (centres undefined) was tested, and the activation factor was 2.92 (active).
COc1ccc(C(=O)NNS(=O)(=O)c2ccc(C)cc2)cc1 was tested, and the activation factor was 0.935 (inactive).
With O=C(NC(=S)Nc1ccccc1C(=O)O)c1ccc(-c2ccc(Br)cc2)o1 the activation factor was 0.945 (inactive).
In the case of O=C(c1ccc(Br)o1)N(c1ccccn1)C1CCCCC1, the activation factor is reported as 1.04 (inactive).
With CN1CCN(Cc2c(C(=O)N3CCc4ccccc4C3)nc3ccc(Cl)cn23)CC1 the activation factor was 1.33 (inactive).
In the case of O=C(Nc1ccccc1C(F)(F)F)N1CCCC1c1cccnc1 (centres undefined), the activation factor is reported as 0.942 (inactive).
COCCNS(=O)(=O)c1cc(Br)ccc1OC was tested, and the activation factor was 0.874 (inactive).
In the case of CCc1c(C)nc(SCC(=O)NC2CCCC2)[nH]c1=O, the activation factor is reported as 1.03 (inactive).
In the case of CC12COC3(C(=O)Nc4ccc(Cl)cn4)CC1CCC32C (centres undefined), the activation factor is reported as 0.935 (inactive).
In the case of Cc1ccc(OCCCCN2CCCCC2)c(Br)c1, the activation factor is reported as 1.08 (inactive).
With O=C(CN1CCC(NC(=O)Nc2ccccc2)CC1)Nc1cccc([N+](=O)[O-])c1 the activation factor was 0.94 (inactive).
With CCN(CC(=O)Nc1c(F)cccc1F)C(=O)C1CCC1 the activation factor was 1.05 (inactive).
In the case of COc1ccc(CCC(C)N2CCc3ccccc3C2)cc1 (centres undefined), the activation factor is reported as 0.983 (inactive).
For COc1ccc(N2C(=O)NC(NS(=O)(=O)c3ccc(Cl)cc3)(C(F)(F)F)C2=O)cc1 (centres undefined), the activation factor was 0.861 (inactive).
With O=C(CCCCO)c1ccc(O)c(Cl)c1 the activation factor was 1.08 (inactive).
Cc1ccc(C)c(NC(=O)c2cc(-c3cc(C)cc(C)c3O)n[nH]2)c1 was tested, and the activation factor was 1.49 (inactive).
Cc1cc(C)c(C#N)c(SCC(=O)N(CC(C)C)C2CCS(=O)(=O)C2)n1 (centres undefined) was tested, and the activation factor was 0.97 (inactive).
With CSCCNC(=O)c1ccc2nc(Cc3ccccc3F)oc2c1 the activation factor was 1.11 (inactive).
With CC(C)NC(=O)NCCCCCCS(C)=O (centres undefined) the activation factor was 1.08 (inactive).
CC(C)n1cnc2c(NCc3ccccc3)cc(N[C@@H](CO)Cc3ccccc3)cc21 was tested, and the activation factor was 0.984 (inactive).
For O=C(Nc1cccc(-c2cccc(Cl)c2)c1)C1CCN(C2CCC2)CC1, the activation factor was 4.26 (active).
Cc1cccc(NS(=O)(=O)c2ccc(C)c(C(N)=O)c2)c1 was tested, and the activation factor was 1.05 (inactive).
In the case of C=CCOc1cccc(CNn2cn[nH]c2=S)c1, the activation factor is reported as 0.895 (inactive).
With COc1ccc(C(=O)NNC(=O)c2cc(C)[nH]n2)cc1 the activation factor was 1.61 (inactive).
For Cc1ccc(CN2CCC(n3nccc3NC(=O)CCCc3ccccc3)CC2)o1, the activation factor was 1.13 (inactive).
With CCCCN(CCCC)CCNC(=O)CN1C(=O)COc2ccc(S(=O)(=O)N3CCOCC3)cc21 the activation factor was 0.976 (inactive).
With C/C(=N\OC(=O)c1ccccc1)c1c(C)nc2cc(C)ccn12 the activation factor was 1.06 (inactive).
For N=c1c2c(-c3ccccc3)c(-c3ccccc3)n(Cc3ccccc3)c2ncn1CCCO, the activation factor was 1.11 (inactive).
In the case of Cc1ccc(S(=O)(=O)N/N=C(\c2ccccc2)C2CC2)cc1, the activation factor is reported as 1.3 (inactive).
With O=C(N/N=C/c1ccc(Br)o1)c1cncc(Br)c1 the activation factor was 1.05 (inactive).
For C#CCOCCOCCOCCNc1nc(N2CCN(C(=O)CCCCCCCCCCNC(=O)Cn3cc(CCCCCN)nn3)CC2)nc(N2CCN(C(=O)CCCCCCCCCCNC(=O)[C@H](CO)n3cc(CCCSC)nn3)CC2)n1, the activation factor was 0.934 (inactive).
For COc1cc(/C=N\NC(=O)C2C(=O)NCC2c2ccccc2)cc(OC)c1O (centres undefined), the activation factor was 0.911 (inactive).
In the case of Cc1cc(C)cc(N(CC(=O)Nc2c(C)n(C)n(-c3ccccc3)c2=O)S(C)(=O)=O)c1, the activation factor is reported as 0.988 (inactive).
Cn1cnnc1SCC(=O)Nc1ccc(N2CCOCC2)cc1 was tested, and the activation factor was 1.03 (inactive).
In the case of CC(NCC(=O)Nc1cc(Cl)cc(Cl)c1)c1ccccc1 (centres undefined), the activation factor is reported as 1.03 (inactive).
In the case of O=C(NNC(=S)Nc1ccccc1)c1cccc(S(=O)(=O)N2CCOCC2)c1, the activation factor is reported as 2.01 (active).
For CC(CCN1CCN=C1N(C)C)c1ccccc1 (centres undefined), the activation factor was 0.995 (inactive).
With Cc1cn(C2C=CC(CO)O2)c(=O)[nH]c1=O (centres undefined) the activation factor was 0.925 (inactive).
In the case of O=C(COc1ccc2c(C(F)(F)F)cc(=O)oc2c1)Nc1ccc2c(c1)OCCO2, the activation factor is reported as 1.02 (inactive).
With NC(=O)COc1ccc(NC(=O)c2ccccc2-c2ccccc2)cc1 the activation factor was 2.12 (active).
With COc1cc(NC(=O)NCC2CCN(Cc3ccc(C)cc3)CC2)cc(OC)c1OC the activation factor was 2.12 (active).
Cc1ccc(C)c(CN2CCC(CNC(=O)Nc3ccc(C)c(F)c3)CC2)c1 was tested, and the activation factor was 1.49 (inactive).
COc1cc(NC(=O)COC(=O)CSc2ccc3ccccc3c2)c(C)cc1[N+](=O)[O-] was tested, and the activation factor was 1.12 (inactive).
COc1cc(NS(=O)(=O)c2ccc(N/C=C(\C=O)c3nc4cc(Cl)ccc4o3)cc2)nc(OC)n1 was tested, and the activation factor was 1.26 (inactive).
In the case of COc1cccc(-c2cccc(NC(=O)C3CCN(C4CCC4)CC3)c2)c1, the activation factor is reported as 1.23 (inactive).
For CN(C)C(=O)c1cccn(Cc2cccc(C(F)(F)F)c2)c1=O, the activation factor was 1.24 (inactive).
CCN=c1sc(C(=O)Nc2ccccc2)c(C)n1CC was tested, and the activation factor was 1.04 (inactive).
Cc1cnc(NC(=O)Cn2cnc3c2c(=O)n(C)c(=O)n3C)s1 was tested, and the activation factor was 1 (inactive).
For COC(=O)[C@]1(CC(C)C)N[C@H](c2ccc(SC3CCCCC3)cc2)[C@@H]2C(=O)N(C)C(=O)[C@@H]21, the activation factor was 0.874 (inactive).
In the case of CCCN=C1NC(=O)C(CC(=O)NCCc2ccc(OC)c(OC)c2)S1 (centres undefined), the activation factor is reported as 1.04 (inactive).
For COc1cccc(/C=N/NC(=O)c2[nH]nc3c2CCc2ccccc2-3)c1O, the activation factor was 2.64 (active).
In the case of COc1cc(/C=N/NC(=O)c2cc(-c3ccccc3C)nc3ccccc23)cc(OC)c1O, the activation factor is reported as 0.992 (inactive).
With CC(=O)NC1C(Oc2ccc(C)cc2)OC2COC(c3ccco3)OC2C1O (centres undefined) the activation factor was 1.11 (inactive).
With COc1ccc(NC(=O)CC2C(=O)OCC3CCCCN32)cc1Cl (centres undefined) the activation factor was 1.01 (inactive).
With COc1ccccc1C(=O)NCC(=O)NCCSc1ccc(Br)cc1 the activation factor was 1.02 (inactive).
With Cc1ccc(S(=O)(=O)N2[C@@H](c3cccc(Cl)c3)C(C(=O)O)=CC[C@H]2c2ccc(Cl)c(Cl)c2)cc1 the activation factor was 1.09 (inactive).
In the case of Cn1c(=O)c2sccc2n(Cc2ccc(Br)cc2)c1=O, the activation factor is reported as 0.619 (inactive).
COc1ccc(/C=N/NC(=O)c2ccncc2)cc1CN1CCCc2ccccc21 was tested, and the activation factor was 1.06 (inactive).
In the case of O=C(Nc1ccc(N2CCOCC2)cc1)c1cccc(S(=O)(=O)N2CCOCC2)c1, the activation factor is reported as 1.08 (inactive).
In the case of C[C@H](NC(=O)c1nc[nH]c1C(=O)NCC(=O)OC(C)(C)C)c1ccccc1, the activation factor is reported as 1.32 (inactive).
With Cc1ccccc1N1C(=O)C(Oc2ccc(Cl)cc2)C1CNCC1CCCO1 (centres undefined) the activation factor was 0.957 (inactive).
For O=C(NCCC1CCCCN1S(=O)(=O)c1ccc(Cl)cc1)C(=O)NCc1ccco1 (centres undefined), the activation factor was 1.03 (inactive).
For CCCCC(=O)NNC(=S)NC(=O)C(c1ccccc1)c1ccccc1, the activation factor was 1.36 (inactive).
In the case of COc1cccc(NC(=O)CN2CCN(CC(=O)Nc3ccccc3Cl)CC2)c1, the activation factor is reported as 0.935 (inactive).
In the case of FC(F)(F)c1cccc(Cc2noc(CN3CCC(N4CCCCC4)CC3)n2)c1, the activation factor is reported as 1.17 (inactive).
CN(C)C(=O)c1ccc(NC(=O)c2ccccc2-c2ccccc2)cc1 was tested, and the activation factor was 1.16 (inactive).
With O=C(CSc1nnnn1C1CCCC1)Nc1ccc2c(c1)OCCO2 the activation factor was 0.96 (inactive).
In the case of Cc1nn(CC2CC2)c(=O)n1N(C)c1ncc(C(F)(F)F)cc1Cl, the activation factor is reported as 0.985 (inactive).
For CC1CC(C)(C)n2c(O)c(N=NC(N)=S)c3cccc1c32 (centres undefined), the activation factor was 0.927 (inactive).
For CC(=O)Nc1ccc(NC(=O)COc2ccc(-c3ccccc3)cc2)cc1, the activation factor was 0.914 (inactive).
In the case of Cc1cc(C)cc(NC(=O)NC2CCN(CC(=O)Nc3cccc(Cl)c3C)CC2)c1, the activation factor is reported as 3.04 (active).
COc1ccc(C(=O)NNc2cc(C)nc(NNC(=O)c3ccc(OC)cc3)n2)cc1 was tested, and the activation factor was 2.25 (active).
CCOC(=O)C1=NNC2(c3ccc(Cl)cc3)C(=O)N(c3cc(C)cc(C)c3)C(=O)C12 (centres undefined) was tested, and the activation factor was 1.06 (inactive).
CCc1ccc(S(=O)(=O)Nc2ccc(C)c(NS(C)(=O)=O)c2)cc1 was tested, and the activation factor was 0.919 (inactive).
CC(NC(=O)C(=O)Nc1nccs1)c1ccccc1 (centres undefined) was tested, and the activation factor was 1.05 (inactive).
With COc1ccc(-n2nnc3c(=O)n(CC(=O)N4CCC(Cc5ccccc5)CC4)cnc32)cc1 the activation factor was 1.02 (inactive).
For OCCCN1c2ccccc2Nc2nnc(-c3ccccc3)cc21, the activation factor was 2.48 (active).
With Oc1cccc(/C=N/Nc2ccc(Cl)nn2)c1O the activation factor was 2.16 (active).
For O=C(CNCCC1=CCCCC1)Nc1ccccc1N1CCCCCC1, the activation factor was 1.04 (inactive).
COc1ccc(C2CC(c3ccccc3)=NN2C(=O)CSc2nccc(=O)[nH]2)cc1 (centres undefined) was tested, and the activation factor was 0.925 (inactive).
CN(Cc1nc2ccc(F)cc2[nH]1)Cc1nc(CC2CC2)no1 was tested, and the activation factor was 0.896 (inactive).
